# Results from PubChem BioAssay (EPA / NIEHS).
# Values joined by “and” are separate entries in the source; they are usually repeats but may differ in a detail not shown here. Identical values can stand only once. Results filed as inconclusive are left out. More than one record can exist for a structure, and the calls need not agree. Active and inactive are the calls of the source. Rule for the calls, unless noted: active = hit-call score of the fitted dose curve at least 0.9, where 1 is the maximum; inconclusive = response in the unintended direction; inactive = score below 0.9.
# What was measured:
# [1] = target: Cytochrome P450 2C19 (Homo sapiens) (UniProt P33261); experiment: NVS_ADME_hCYP2C19: NovaScreen (NVS) CYP450-related Enzyme Activity (ADME) Assay for human CYP2C19 (AID 2283113);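 for AC50: potency for inhibition seen as loss of fluorescent signal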
# How it was run: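 Chemicals first screened in duplicate at 10 uM against recombinant human enzyme produced in insect cells; confirmed actives then run as concentration series. Fluorogenic substrate turnover read by fluorescence after 1 h, normalised to acetonitrile.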
# [2] = target: rat CYP2A1, Cyp2a1 (gene 24894) (UniProt P11711); experiment: NVS_ADME_rCYP2A1: NovaScreen (NVS) CYP450-related Enzyme Activity (ADME) Assay for rat CYP2A1 (AID 2283114; active = hit-call score of the fitted dose curve at least 0.9, where 1 is the maximum; inactive = score below 0.9)
# How it was run: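 Cell-free fluorescence enzyme-activity read on recombinant rat CYP2A1, taken 0.75 h post-dosing. Compounds were screened in duplicate at 10 uM, then hits tested in concentration series (max 20 uM); inhibition scored relative to acetonitrile baseline.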
# [3] = target: human CYP2D6, CYP2D6 (gene 1565) (UniProt P10635); experiment: NVS_ADME_hCYP2D6: NovaScreen (NVS) CYP450-related Enzyme Activity (ADME) Assay for human CYP2D6 (AID 2283107)
# How it was run: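 Compounds were first tested in duplicate at 10 uM against recombinant enzyme produced in insect cells, with substrate turnover measured by fluorescence after 1 hour. Decreased signal, referenced to acetonitrile vehicle, was taken as reduced enzyme activity. Active chemicals went on to concentration-response testing.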
# [4] = target: rat CYP2C11, Cyp2c11 (gene 29277) (UniProt P08683); experiment: NVS_ADME_rCYP2C11: NovaScreen (NVS) CYP450-related Enzyme Activity (ADME) Assay for rat CYP2C11 (AID 2283118)
# How it was run: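 Screened first at 10 uM in duplicate, hits followed by concentration-response. Recombinant rat enzyme activity monitored by fluorescence 0.33 h post-dosing, normalised to acetonitrile negative control.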
# rat CYP3A1, gene 25642 = experiment: NVS_ADME_rCYP3A1: NovaScreen (NVS) CYP450-related Enzyme Activity (ADME) Assay for rat CYP3A1 (AID 2283126)
# How it was run: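 Compounds went first at 10 uM duplicate, then to series with 20 uM maximum. Fluorescence from substrate turnover by the recombinant enzyme was measured 0.5 h post-dosing, inhibition scored against acetonitrile vehicle.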
# [5] = target: rat CYP3A2, Cyp3a2 (gene 266682) (UniProt P05183); experiment: NVS_ADME_rCYP3A2: NovaScreen (NVS) CYP450-related Enzyme Activity (ADME) Assay for rat CYP3A2 (AID 2283128)
# How it was run: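 Fluorescence readout of extracted rat CYP3A2 activity 0.5 h post-dose, acetonitrile as negative control. Single-point testing in duplicate at 10 uM, followed by concentration series to a 20 uM maximum for actives.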
# [6] = target: human Casein Kinase 2- alpha 2 beta 2 (CK2a2b2), CSNK2A1 (gene 1457) (UniProt P68400); experiment: NVS_ENZ_hCK2a2b2: NovaScreen (NVS) Enzymatic Assay for human Casein Kinase 2- alpha 2 beta 2 (CK2a2b2) (AID 2283147)
# How it was run: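 Compounds were first screened in duplicate at 25 uM, and those passing the threshold were re-tested in concentration series up to a 50 uM maximum. Kinase activity of recombinant human CK2 α2β2 was measured 1 h after dosing by fluorescent substrate/product mobility-shift separation.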
# [7] = target: Cytochrome P450 3A4 (Homo sapiens) (UniProt P08684); experiment: NVS_ADME_hCYP3A4: NovaScreen (NVS) CYP450-related Enzyme Activity (ADME) Assay for human CYP3A4 (AID 2283110)
# How it was run: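 Activity is derived from decreased fluorescence intensity relative to acetonitrile, measured 0.33 hour after dosing insect-cell-expressed CYP3A4 in a cell-free format. Screening used 10 uM in duplicate before concentration-response follow-up.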
# [8] = target: human AKT serine/threonine Kinase 2 (AKT2), AKT2 (gene 208) (UniProt P31751); experiment: NVS_ENZ_hAKT2: NovaScreen (NVS) Enzymatic Assay for human AKT serine/threonine Kinase 2 (AKT2) (AID 2283141)
# How it was run: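 Cell-free fluorescence/electrophoretic mobility shift readout of recombinant human AKT2 activity, 1 h after chemical dosing. Duplicate primary screen at 25 uM, then singleton concentration-response up to 50 uM; loss of signal versus DMSO baseline.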
# rat CYP2C6, gene 293989 = experiment: NVS_ADME_rCYP2C6: NovaScreen (NVS) CYP450-related Enzyme Activity (ADME) Assay for rat CYP2C6 (AID 2283120)
# How it was run: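 Compounds first tested in duplicate at 10 uM, hits (e.g. 30% inhibition) re-run in singleton dose series to a 20 uM top concentration. Enzyme activity of recombinant rat CYP2C6 measured via fluorescent substrate turnover after 1 h; acetonitrile baseline.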
# [9] = target: rat CYP2C13, Cyp2c13 (gene 171521) (UniProt P20814); experiment: NVS_ADME_rCYP2C13: NovaScreen (NVS) CYP450-related Enzyme Activity (ADME) Assay for rat CYP2C13 (AID 2283121)
# How it was run: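 Inhibition is read as decreased fluorescent product formation, referenced to acetonitrile vehicle. Cell-free recombinant rat Cyp2c13 reaction ran 0.75 hour; compounds first at 10 uM in duplicate, then concentration series for actives.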
# [10] = target: rat CYP2D2, Cyp2d26 (gene 25053) (UniProt P10634); experiment: NVS_ADME_rCYP2D2: NovaScreen (NVS) CYP450-related Enzyme Activity (ADME) Assay for rat CYP2D2 (AID 2283124)
# How it was run: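 Single-concentration duplicate testing at 10 uM, followed by concentration-response (top 20 uM) for chemicals passing threshold. Enzyme activity of the recombinant rat isoform measured by fluorescence after 0.75 h, acetonitrile as baseline.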
# [11] = target: human Caspase 5 (CASP5), CASP5 (gene 838) (UniProt P51878); experiment: NVS_ENZ_hCASP5: NovaScreen (NVS) Enzymatic Assay for human Caspase 5 (CASP5) (AID 2283137)
# How it was run: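 Fluorescent substrate readout of CASP5 activity (loss-of-signal), measured 2 h post-dose. Protein expressed in E. coli. Primary screen duplicate at 25 uM; actives meeting threshold (e.g., 30% inhibition) rerun singleton, max 50 uM.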
# [12] = target: human AKT serine/threonine Kinase 1 (AKT1), AKT1 (gene 207) (UniProt P31749); experiment: NVS_ENZ_hAKT1: NovaScreen (NVS) Enzymatic Assay for human AKT serine/threonine Kinase 1 (AKT1) (AID 2283138)
# How it was run: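 Fluorescence and mobility-shift readout of kinase activity, taken 1 h post-dosing in a cell-free format with recombinant protein. Primary screen at 25 uM in duplicate; hits (e.g. 30% inhibition) retested in concentration series topping at 50 uM.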
# [13] = target: human Caspase 4 (CASP4), CASP4 (gene 837) (UniProt P49662); experiment: NVS_ENZ_hCASP4: NovaScreen (NVS) Enzymatic Assay for human Caspase 4 (CASP4) (AID 2283143)
# How it was run: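 Compounds were first tested in duplicate at 25 uM, and hits were titrated singly to a 50 uM maximum. Recombinant protease from E. coli was read by fluorescence 2 h post-dose, and activity loss was fitted against the DMSO baseline.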
# CDK2 (gene 1017) = CDK2 (gene 1017) (UniProt P24941); experiment: NVS_ENZ_hCDK2: NovaScreen (NVS) Enzymatic Assay for human Cyclin-Cependent Kinase 2 (CDK2) (AID 2283144)
# How it was run: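 Compounds screened in duplicate at 25 uM, then in singleton concentration-response to a maximum of 50 uM, against recombinant CDK2; kinase activity read 1 hr after dosing by fluorescence with mobility-shift separation of substrate and product.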
# [14] = target: human Casein Kinase 1-delta (CK1D), CSNK1D (gene 1453) (UniProt P48730); experiment: NVS_ENZ_hCK1D: NovaScreen (NVS) Enzymatic Assay for human Casein Kinase 1-delta (CK1D) (AID 2283148)
# How it was run: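 Recombinant human CK1-delta, cell-free; fluorescent substrate with electrophoretic mobility-shift separation of product, read 1 h after dosing. Single 25 uM duplicate screen, then concentration-response up to 50 uM; loss of signal vs DMSO.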
# Chain of rat CYP2A1, Cyp2a1 (gene 24894) (P11711 whole entry, looked up): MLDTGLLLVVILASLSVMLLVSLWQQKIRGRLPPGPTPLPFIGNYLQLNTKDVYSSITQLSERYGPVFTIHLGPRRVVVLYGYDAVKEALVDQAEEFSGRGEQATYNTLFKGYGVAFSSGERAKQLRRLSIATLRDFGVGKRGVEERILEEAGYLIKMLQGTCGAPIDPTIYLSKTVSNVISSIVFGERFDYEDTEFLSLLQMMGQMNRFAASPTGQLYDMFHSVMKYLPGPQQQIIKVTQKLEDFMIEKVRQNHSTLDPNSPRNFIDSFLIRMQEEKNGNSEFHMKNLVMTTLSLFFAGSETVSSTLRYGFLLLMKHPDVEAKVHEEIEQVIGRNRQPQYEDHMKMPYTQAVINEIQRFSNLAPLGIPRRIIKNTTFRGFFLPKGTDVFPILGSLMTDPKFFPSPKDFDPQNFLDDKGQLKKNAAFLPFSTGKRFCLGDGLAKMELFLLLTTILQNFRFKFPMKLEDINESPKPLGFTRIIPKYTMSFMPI
# Chain of human CYP2D6, CYP2D6 (gene 1565) (P10635 whole entry, looked up): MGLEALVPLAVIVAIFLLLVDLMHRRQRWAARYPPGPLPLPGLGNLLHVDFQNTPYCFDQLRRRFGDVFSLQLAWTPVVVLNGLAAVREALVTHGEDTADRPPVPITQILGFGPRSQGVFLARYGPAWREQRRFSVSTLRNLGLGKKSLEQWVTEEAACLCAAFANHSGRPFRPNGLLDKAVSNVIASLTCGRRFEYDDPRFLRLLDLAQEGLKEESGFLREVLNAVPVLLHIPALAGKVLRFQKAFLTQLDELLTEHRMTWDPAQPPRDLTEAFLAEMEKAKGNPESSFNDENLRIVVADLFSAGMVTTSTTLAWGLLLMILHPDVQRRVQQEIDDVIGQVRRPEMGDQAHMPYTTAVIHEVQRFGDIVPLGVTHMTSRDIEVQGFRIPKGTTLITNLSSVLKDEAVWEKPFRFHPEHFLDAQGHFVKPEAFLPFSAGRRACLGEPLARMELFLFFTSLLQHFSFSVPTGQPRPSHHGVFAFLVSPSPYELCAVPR
# Chain of rat CYP3A2, Cyp3a2 (gene 266682) (P05183 whole entry, looked up): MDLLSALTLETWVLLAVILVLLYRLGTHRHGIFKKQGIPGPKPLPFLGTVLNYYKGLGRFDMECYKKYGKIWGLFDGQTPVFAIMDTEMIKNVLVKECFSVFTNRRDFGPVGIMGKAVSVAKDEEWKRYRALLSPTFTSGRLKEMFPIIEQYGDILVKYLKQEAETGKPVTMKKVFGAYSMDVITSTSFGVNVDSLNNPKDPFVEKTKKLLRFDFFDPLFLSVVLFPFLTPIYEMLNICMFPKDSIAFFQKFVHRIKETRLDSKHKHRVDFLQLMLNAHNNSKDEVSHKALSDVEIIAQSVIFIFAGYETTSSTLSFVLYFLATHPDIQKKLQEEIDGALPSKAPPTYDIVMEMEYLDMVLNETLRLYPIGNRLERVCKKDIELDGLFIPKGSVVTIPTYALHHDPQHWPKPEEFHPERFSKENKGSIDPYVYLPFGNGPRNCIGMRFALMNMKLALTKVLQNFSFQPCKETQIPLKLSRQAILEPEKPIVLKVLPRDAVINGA
# Chain of rat CYP2C11, Cyp2c11 (gene 29277) (P08683 whole entry, looked up): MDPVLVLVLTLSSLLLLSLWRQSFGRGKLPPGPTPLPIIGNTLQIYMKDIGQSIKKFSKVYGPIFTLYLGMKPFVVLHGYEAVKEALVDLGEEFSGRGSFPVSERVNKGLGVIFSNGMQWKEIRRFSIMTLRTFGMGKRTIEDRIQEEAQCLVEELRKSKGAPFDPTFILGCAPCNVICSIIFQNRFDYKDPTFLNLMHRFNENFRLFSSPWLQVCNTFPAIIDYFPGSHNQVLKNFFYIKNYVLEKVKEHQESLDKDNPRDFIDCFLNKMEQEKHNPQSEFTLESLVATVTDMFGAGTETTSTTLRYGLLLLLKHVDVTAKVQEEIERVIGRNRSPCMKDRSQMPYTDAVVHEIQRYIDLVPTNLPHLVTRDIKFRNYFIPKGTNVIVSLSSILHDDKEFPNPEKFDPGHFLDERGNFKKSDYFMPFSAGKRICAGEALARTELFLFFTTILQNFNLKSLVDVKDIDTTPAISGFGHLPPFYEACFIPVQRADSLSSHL
# Chain of rat CYP2D2, Cyp2d26 (gene 25053) (P10634 whole entry, looked up, canonical isoform): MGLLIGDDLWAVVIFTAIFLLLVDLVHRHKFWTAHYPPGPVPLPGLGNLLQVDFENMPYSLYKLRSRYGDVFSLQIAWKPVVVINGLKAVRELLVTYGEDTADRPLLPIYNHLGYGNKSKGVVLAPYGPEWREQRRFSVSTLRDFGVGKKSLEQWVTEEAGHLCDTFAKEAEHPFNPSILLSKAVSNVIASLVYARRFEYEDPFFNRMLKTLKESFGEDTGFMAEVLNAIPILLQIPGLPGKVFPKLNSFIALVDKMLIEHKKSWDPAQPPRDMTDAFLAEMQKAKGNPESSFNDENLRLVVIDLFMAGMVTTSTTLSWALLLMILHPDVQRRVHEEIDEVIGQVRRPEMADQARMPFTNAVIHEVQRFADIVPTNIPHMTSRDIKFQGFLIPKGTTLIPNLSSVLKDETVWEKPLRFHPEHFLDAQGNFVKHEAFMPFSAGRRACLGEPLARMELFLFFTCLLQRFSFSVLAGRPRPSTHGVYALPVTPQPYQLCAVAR
# Chain of Cytochrome P450 3A4 (Homo sapiens) (P08684 whole entry, looked up): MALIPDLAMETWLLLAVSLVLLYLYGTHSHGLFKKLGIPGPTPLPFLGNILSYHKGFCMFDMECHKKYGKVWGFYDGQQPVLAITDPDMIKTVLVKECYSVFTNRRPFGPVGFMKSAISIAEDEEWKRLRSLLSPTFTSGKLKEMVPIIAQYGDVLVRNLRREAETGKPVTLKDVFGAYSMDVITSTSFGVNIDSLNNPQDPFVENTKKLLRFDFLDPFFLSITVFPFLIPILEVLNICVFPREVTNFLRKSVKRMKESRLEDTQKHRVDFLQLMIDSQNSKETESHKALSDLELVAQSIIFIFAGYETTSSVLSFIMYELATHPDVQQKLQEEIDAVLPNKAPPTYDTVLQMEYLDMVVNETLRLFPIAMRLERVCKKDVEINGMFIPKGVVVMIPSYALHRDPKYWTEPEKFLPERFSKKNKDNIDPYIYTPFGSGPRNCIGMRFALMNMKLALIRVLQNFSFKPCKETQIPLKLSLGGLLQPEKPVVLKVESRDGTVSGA
# Chain of human Casein Kinase 1-delta (CK1D), CSNK1D (gene 1453) (P48730 whole entry, looked up): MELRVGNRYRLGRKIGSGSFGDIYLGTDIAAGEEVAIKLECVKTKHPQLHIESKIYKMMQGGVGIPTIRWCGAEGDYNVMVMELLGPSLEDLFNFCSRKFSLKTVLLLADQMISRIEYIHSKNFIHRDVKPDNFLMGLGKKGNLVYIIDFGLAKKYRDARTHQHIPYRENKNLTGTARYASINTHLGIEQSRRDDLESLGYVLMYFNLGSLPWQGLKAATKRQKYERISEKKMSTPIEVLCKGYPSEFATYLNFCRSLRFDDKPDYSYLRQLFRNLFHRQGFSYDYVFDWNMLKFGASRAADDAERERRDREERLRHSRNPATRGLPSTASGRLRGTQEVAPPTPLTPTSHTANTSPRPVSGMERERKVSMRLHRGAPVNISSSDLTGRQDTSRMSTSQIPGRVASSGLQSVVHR
# Chain of human Caspase 5 (CASP5), CASP5 (gene 838) (P51878 whole entry, looked up): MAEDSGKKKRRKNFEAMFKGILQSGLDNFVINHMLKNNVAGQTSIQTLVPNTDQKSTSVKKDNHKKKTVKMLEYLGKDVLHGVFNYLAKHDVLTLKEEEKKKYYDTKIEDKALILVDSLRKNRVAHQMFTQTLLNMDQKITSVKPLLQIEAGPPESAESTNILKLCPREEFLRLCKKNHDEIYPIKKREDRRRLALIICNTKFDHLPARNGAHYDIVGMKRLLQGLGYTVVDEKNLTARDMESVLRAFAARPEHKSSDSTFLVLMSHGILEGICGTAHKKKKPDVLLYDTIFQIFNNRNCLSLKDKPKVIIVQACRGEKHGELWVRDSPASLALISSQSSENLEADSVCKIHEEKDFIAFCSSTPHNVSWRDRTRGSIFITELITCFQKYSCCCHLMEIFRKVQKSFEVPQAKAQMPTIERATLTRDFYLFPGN
# Chain of human AKT serine/threonine Kinase 2 (AKT2), AKT2 (gene 208) (P31751 whole entry, looked up): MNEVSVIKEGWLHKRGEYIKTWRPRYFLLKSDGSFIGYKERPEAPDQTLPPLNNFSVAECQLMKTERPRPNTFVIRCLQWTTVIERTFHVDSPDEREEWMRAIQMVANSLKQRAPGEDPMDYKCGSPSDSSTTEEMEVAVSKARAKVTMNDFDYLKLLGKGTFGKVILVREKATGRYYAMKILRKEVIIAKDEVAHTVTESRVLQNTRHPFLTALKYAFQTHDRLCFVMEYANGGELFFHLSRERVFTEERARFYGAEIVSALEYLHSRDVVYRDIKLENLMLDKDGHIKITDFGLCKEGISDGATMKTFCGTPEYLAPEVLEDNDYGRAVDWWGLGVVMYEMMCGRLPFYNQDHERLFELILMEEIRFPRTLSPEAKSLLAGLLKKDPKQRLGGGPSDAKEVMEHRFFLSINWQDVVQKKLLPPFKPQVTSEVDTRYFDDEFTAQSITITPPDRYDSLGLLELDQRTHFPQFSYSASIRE
# Chain of rat CYP2C13, Cyp2c13 (gene 171521) (P20814 whole entry, looked up): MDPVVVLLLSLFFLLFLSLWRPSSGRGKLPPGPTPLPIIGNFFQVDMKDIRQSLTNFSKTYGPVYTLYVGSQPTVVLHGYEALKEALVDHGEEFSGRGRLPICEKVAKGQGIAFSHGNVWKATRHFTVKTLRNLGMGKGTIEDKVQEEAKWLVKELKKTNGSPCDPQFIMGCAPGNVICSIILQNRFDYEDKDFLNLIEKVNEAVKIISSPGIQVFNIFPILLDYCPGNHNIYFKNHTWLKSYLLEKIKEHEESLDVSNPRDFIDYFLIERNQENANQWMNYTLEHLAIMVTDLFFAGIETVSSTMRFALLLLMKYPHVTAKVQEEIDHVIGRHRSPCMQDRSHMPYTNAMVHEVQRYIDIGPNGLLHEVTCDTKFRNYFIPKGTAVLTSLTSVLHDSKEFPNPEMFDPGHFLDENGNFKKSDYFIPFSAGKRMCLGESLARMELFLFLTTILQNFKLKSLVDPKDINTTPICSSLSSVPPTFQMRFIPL
compound,measurement,setting,value
C#C[C@]1(O)CC[C@H]2[C@@H]3CCC4=CC(=O)CC[C@@H]4[C@H]3CC[C@@]21CC,AC50,[1],1.24 µM (active)
CCCCCOC(=O)COc1cc(N2C(=O)C3=C(CCCC3)C2=O)c(F)cc1Cl,AC50,[1],4.42 µM (active)
same,outcome,[2],inactive
N#CSCSc1nc2ccccc2s1,AC50,[3],1.99 µM (active) and 1.9 µM (active)
same,AC50,[1],4.76 µM (active)
same,AC50,[4],9.17 µM (active)
same,AC50,"rat CYP3A1, gene 25642",10.1 µM (active)
same,AC50,[5],7.06 µM (active)
same,AC50,[6],14.4 µM (active)
CCCCC(CC)CN1C(=O)C2C3C=CC(C3)C2C1=O (configuration not stated),AC50,[7],3 µM (active)
same,AC50,[1],8.18 µM (active)
same,AC50,"rat CYP3A1, gene 25642",6.63 µM (active)
same,AC50,[5],6.87 µM (active)
same,outcome,[8],inactive
Oc1ccc(C(c2ccc(O)cc2)C(Cl)(Cl)Cl)cc1,AC50,[7],7.75 µM (active)
same,AC50,[1],1.03 µM (active)
same,AC50,[2],1.29 µM (active)
same,AC50,[4],0.188 µM (active)
same,AC50,"rat CYP2C6, gene 293989",2.57 µM (active)
same,AC50,[9],0.883 µM (active)
same,AC50,[10],2.74 µM (active)
same,AC50,"rat CYP3A1, gene 25642",2.7 µM (active)
same,AC50,[5],2.7 µM (active)
same,AC50,[11],10.1 µM (active)
CCCCCCC(C)OC(=O)COc1nc(F)c(Cl)c(N)c1Cl (configuration not stated),AC50,[7],7.6 µM (active)
same,AC50,[1],4.62 µM (active)
CC(C)(C)[C@@H](O)[C@@H](Cc1ccc(Cl)cc1)n1cncn1,AC50,[7],2.68 µM (active)
same,AC50,[1],0.172 µM (active)
same,AC50,[2],1.7 µM (active)
same,AC50,[4],2.05 µM (active)
same,AC50,[9],0.37 µM (active)
same,AC50,"rat CYP3A1, gene 25642",3.44 µM (active)
same,AC50,[5],4.88 µM (active)
CCCOC(=O)c1ccc(C(=O)OCCC)nc1,AC50,[1],6.74 µM (active)
COc1nc(C)nc(NC(=O)NS(=O)(=O)c2ccccc2OCCCl)n1,AC50,[3],1.07 µM (active)
same,AC50,[1],0.0177 µM (active)
same,outcome,[12],inactive
CC(=O)S[C@@H]1CC2=CC(=O)CC[C@]2(C)[C@H]2CC[C@@]3(C)[C@@H](CC[C@@]34CCC(=O)O4)[C@H]12,AC50,[1],6.12 µM (active)
CCOC(=O)NCCOc1ccc(Oc2ccccc2)cc1,AC50,[3],1.98 µM (active)
same,AC50,[1],0.816 µM (active)
same,AC50,"rat CYP3A1, gene 25642",5.62 µM (active)
CSC(=O)c1cccc2nnsc12,AC50,[3],3.55 µM (active)
same,AC50,[1],3.95 µM (active)
same,AC50,"rat CYP3A1, gene 25642",4.28 µM (active)
same,AC50,[5],1.79 µM (active)
CCC(O)=C1C(=O)CC(C(=O)O)CC1=O (configuration not stated),outcome,[7],inactive
same,outcome,[11],inactive
same,outcome,[8],inactive
same,outcome,[13],inactive
CCOC(=O)C(C)Oc1ccc(Oc2nc3ccc(Cl)cc3o2)cc1 (configuration not stated),AC50,[1],10 µM (active)
CCCCOCCOCCOCc1cc2c(cc1CCC)OCO2,AC50,[3],3.87 µM (active)
same,AC50,[1],1.73 µM (active)
same,outcome,[2],inactive
same,AC50,[4],7.57 µM (active)
same,AC50,"rat CYP2C6, gene 293989",6.42 µM (active)
same,outcome,[10],inactive
same,AC50,"rat CYP3A1, gene 25642",5.03 µM (active)
same,AC50,[5],4.85 µM (active)
CC1(C)C(C=C(Cl)Cl)C1C(=O)OCc1cccc(Oc2ccccc2)c1 (configuration not stated),outcome,[1],inactive
O=C(c1ccc(O)cc1O)c1ccc(O)cc1O,AC50,[7],5.88 µM (active)
same,AC50,[1],6.3 µM (active)
same,AC50,CDK2 (gene 1017),17 µM (active)
same,AC50,[14],17.3 µM (active)
C=CCOC(Cn1ccnc1)c1ccc(Cl)cc1Cl (configuration not stated),AC50,[3],3.95 µM (active)
same,AC50,[1],0.062 µM (active)
same,AC50,[2],0.187 µM (active)
same,AC50,[4],0.463 µM (active)
same,AC50,"rat CYP2C6, gene 293989",0.452 µM (active)
same,AC50,[10],0.125 µM (active)
same,AC50,"rat CYP3A1, gene 25642",0.729 µM (active)
same,AC50,[5],0.874 µM (active)
CCCN(CCC)C(=O)SCC,AC50,[1],8.68 µM (active)
same,outcome,[1],inactive
CC(=O)[C@H]1CC[C@H]2[C@@H]3CCC4=CC(=O)CC[C@]4(C)[C@H]3CC[C@]12C,AC50,[7],5.46 µM (active) and 2.77 µM (active)
same,AC50,[1],2.46 µM (active) and 4.48 µM (active) and 6.21 µM (active)
same,AC50,[4],3.08 µM (active) and 6.76 µM (active)
same,outcome,[14],inactive
